The results in this text go back to PubChem BioAssay (Tox21).

Inconclusive results are not listed. A number with no mark means an inactive call. The source made the active and inactive calls. Calls follow the shape of the dose curve; as a rule, active = well fitted curve in the direction sought with a large enough effect in the repeat runs; inconclusive = weak or mixed curves; inactive = no such curve, though single readings can be large; an effect the other way counts as inactive or inconclusive.
% is scaled to controls: 0 for no effect and ±100 for the full control effect.

Androgen receptor (Homo sapiens), sequence (P10275 whole entry, looked up): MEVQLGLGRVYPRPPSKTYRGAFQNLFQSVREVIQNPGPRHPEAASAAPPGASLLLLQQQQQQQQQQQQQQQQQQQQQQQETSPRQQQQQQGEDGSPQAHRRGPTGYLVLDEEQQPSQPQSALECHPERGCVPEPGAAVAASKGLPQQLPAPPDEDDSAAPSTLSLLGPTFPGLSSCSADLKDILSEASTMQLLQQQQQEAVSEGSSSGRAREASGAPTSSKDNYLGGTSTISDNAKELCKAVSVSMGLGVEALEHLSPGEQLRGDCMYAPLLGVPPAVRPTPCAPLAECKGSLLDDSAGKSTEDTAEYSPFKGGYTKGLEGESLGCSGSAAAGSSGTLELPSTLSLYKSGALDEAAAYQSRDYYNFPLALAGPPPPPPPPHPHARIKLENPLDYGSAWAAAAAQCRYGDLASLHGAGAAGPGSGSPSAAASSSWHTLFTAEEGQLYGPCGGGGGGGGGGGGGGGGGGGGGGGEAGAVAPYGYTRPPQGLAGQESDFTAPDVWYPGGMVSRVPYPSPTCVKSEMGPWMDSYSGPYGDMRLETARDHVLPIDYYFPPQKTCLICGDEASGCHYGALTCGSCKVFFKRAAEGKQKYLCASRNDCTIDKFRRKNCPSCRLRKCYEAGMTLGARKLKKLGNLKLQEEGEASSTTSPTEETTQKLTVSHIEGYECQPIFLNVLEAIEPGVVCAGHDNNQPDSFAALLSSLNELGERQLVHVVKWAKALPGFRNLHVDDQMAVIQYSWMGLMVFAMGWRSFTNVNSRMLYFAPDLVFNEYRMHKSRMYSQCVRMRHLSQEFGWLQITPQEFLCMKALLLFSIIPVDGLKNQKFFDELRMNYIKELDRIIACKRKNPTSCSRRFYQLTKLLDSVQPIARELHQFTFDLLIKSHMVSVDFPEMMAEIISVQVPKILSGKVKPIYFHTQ

One test addresses Androgen receptor (Homo sapiens) (UniProt P10275). As to the kind of experiment: qHTS assay to identify small molecule antagonists of the androgen receptor (AR) signaling pathway using the MDA cell line (AID 743042; also: nearly all actives have a fitted effect of over 55% in size). To be noted: MDA-kb2 AR-luc, MMTV luciferase, R1881 antagonist, 16 h; series mostly up to 70.3 µM; activity change, negative = inhibition: at the top concentration. The gist of the method:
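MDA-kb2 breast carcinoma cells carrying MMTV-luciferase (AR/GR responsive) were co-treated with compounds and the agonist R1881 for 16 h at 37C. Inhibition read as ONE-Glo luminescence; CellTiter-Fluor fluorescence measured in parallel for cytotoxicity.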
For orientation: qHTS replaces the single test concentration by a dilution series.
As for `C=C(C)C(=O)OCCCC`, the “activity change, negative = inhibition” value is -17.5% [at 95 µM].
As for `CCCCCCCCC1CO1` (configuration not stated), the “activity change, negative = inhibition” value is 1.86% [at 95 µM].
With `CN(C)c1cc(NC(=O)CNC(C)(C)C)c(O)c2c1C[C@H]1C[C@H]3[C@H](N(C)C)C(=O)C(C(N)=O)=C(O)[C@@]3(O)C(=O)C1=C2O`, the “activity change, negative = inhibition” value was -16.4%.
Take `CC1(C)C(=O)C(C)(C)C1=O`: the “activity change, negative = inhibition” value was 10.4%.
Turning to `O=C1c2ccccc2C(=O)N1CO`, the “activity change, negative = inhibition” value is 3.67% [at 95 µM].
For the compound `CC(O)C(CO)C(C)O` (configuration not stated), the “activity change, negative = inhibition” value is 3.66% [at 95 µM].
Same read-out and setting: to `COC(C)(C)CC(C)=O` belongs -1.71%.

System in a further test: not listed separately
Briefly: qHTS assay to identify small molecule antagonists of the thyroid receptor (TR) signaling pathway - cell viability counter screen (AID 743064). Also: nearly all actives have a fitted effect of over 50% in size. To be noted: GH3.TRE-Luc viability, CellTiter-Fluor, 24 h; series mostly up to 70.3 µM; activity change, negative = cytotoxic: at the top concentration. The essentials: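 GH3.TRE-Luc rat pituitary cells dosed after 4 hr plating, co-stimulated with T3 at 1 nM final, incubated 23.5 h at 37 C. Viability measured in the same wells by CellTiter-Fluor fluorescence after 30 min further at 37 C.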
In the case of `CCCCC(CC)CCC(CC(C)C)OS(=O)(=O)O` (configuration not stated), the Potency result is “inactive”.
Turning to `C=C(C)C(=O)OCCCC`, the “activity change, negative = cytotoxic” value is 8.49% [at 95 µM].
The same measure, in the same setting: next, `CC(C)C(C)C`: 18.3%; `CC(=O)Oc1ccc(C(C)=O)cc1`: 20.9% [at 95 µM].
On the same count and under the same terms, next, `CCCCCCCCC1CO1` (configuration not stated): 3.07% [at 95 µM]; `CC(C)c1cc(C(C)C)cc(C(C)C)c1`: 16.9%; `C=CC(=O)OCC[N+](C)(C)C`: 5.66% [at 95 µM].
Regarding `CC1(C)C(=O)C(C)(C)C1=O`, the “activity change, negative = cytotoxic” value was -1.97%.
For `CCCCCC(CC)OC(=O)CCCOc1ccc(Cl)cc1Cl` (configuration not stated), the “activity change, negative = cytotoxic” value was -16.4%.
In the case of `Cc1ccc2ccccc2n1`, the “activity change, negative = cytotoxic” value was -1.63%.
Still for that read-out and setting: to `C=CCON/C(CCC)=C1\C(=O)CC(C)(C)C(C(=O)OC)=C1O` belongs -1.63%; to `CCCCCC(=O)CC`, 22.6% [at 95 µM].
As to `O=C1c2ccccc2C(=O)N1CO`, the “activity change, negative = cytotoxic” value was 12.8% [at 95 µM].
As for `CN(C)CCC[C@@]1(c2ccc(F)cc2)OCc2cc(C#N)ccc21`, the “activity change, negative = cytotoxic” value is -29.3%.
For `CC(C)C[P+](C)(CC(C)C)CC(C)C`, the “activity change, negative = cytotoxic” value is -2.33% [at 95 µM].
With `C=COCCCCO`, the “activity change, negative = cytotoxic” value was 10.6%.
`O=C(O)Cc1c(Cl)ccc(Cl)c1Cl`: the “activity change, negative = cytotoxic” value is 12%.
With `CC(O)C(CO)C(C)O` (configuration not stated), the “activity change, negative = cytotoxic” value was 9.99% [at 95 µM].
For `CCOC(=O)CC`, the “activity change, negative = cytotoxic” value was 17.6%.
As to `O=C1CC2(CCCC2)CC(=O)N1CCNCC1COc2ccccc2O1` (configuration not stated), the “activity change, negative = cytotoxic” value was 17.9%.
For `CC1=C(O)C(=O)CO1`, the “activity change, negative = cytotoxic” value is -1.2%.
On the same count and under the same terms, next, `CC[N+](C)(CC)CC`: 11.5%.
Same read-out and setting: to `O=C(OOC(=O)c1ccccc1)c1ccccc1` belongs 19%; to `CCCCC(CC)COC(=O)CC#N` (configuration not stated), -9.83%.
In the case of `O=S(=O)(O)c1cc(I)c(O)c2ncccc12`, the “activity change, negative = cytotoxic” value was 9.57%.
`Cc1nc2ccc(Cl)cc2[nH]1`: the “activity change, negative = cytotoxic” value is -1.33%.
Regarding `COC(C)(C)CC(C)=O`, the “activity change, negative = cytotoxic” value was 11.9%.
Consider `CC(=O)Nc1ccc(OCCOCCOc2ccc(NC(C)=O)cc2)cc1`, for which the “activity change, negative = cytotoxic” value is 18.5%.
For the compound `CCCC(=O)CC`, the “activity change, negative = cytotoxic” value is 6.06% [at 95 µM].
Turning to `N#CC1(N)CCCCC1`, the “activity change, negative = cytotoxic” value is 0% [at 95 µM].
